System: Plasmodium falciparum NF54
Assay: growth inhibition relative to untreated control; higher = more inhibition
Settings: 72 h
Outline: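 Growth inhibition was measured by SYBR Green fluorescence, normalised to untreated wells and corrected for background from uninfected erythrocytes. The parasites were P. falciparum NF54 ring stages (1% hematocrit, 1% parasitemia) exposed to single 5 μM or 1 μM doses of test compounds for 72 h at 37 °C, in either minimal RPMI or minimal RPMI containing 2.2 μM folate, 7.3 μM pABA, 7.3 μM pHBA, 111 μM tyrosine, 90 μM phenylalanine and tryptophan.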

[1] = 1 µM, MM + chorismate end-products (CM screening medium)
[2] = 5 µM, MM + chorismate end-products (CM screening medium)

| SMILES | growth inhibition [1] | growth inhibition (1 µM, minimal medium (MM)) | growth inhibition [2] | growth inhibition (5 µM, minimal medium (MM)) |
| --- | --- | --- | --- | --- |
| Cc1ccc2c(c1C)NC(=O)C21NN=C(c2ccccc2)S1 (configuration not stated) | 95.4% | 89.4% | 98.3% | 89.8% |
| COc1ccc(-c2cnc3cnc(-c4cccc(OC(C)C)c4)cn23)cc1 | 36.4% | 34.1% | < 0% | 8.04% |
| N=C(N)Nc1ccc(-c2ccc(-c3ccc(NC(=N)N)cc3Cl)o2)c(Cl)c1 | 96.9% | 95.5% | 95.7% | 95.3% |
| CC(C)(C(=O)Nc1ccc(F)cc1)n1cc(-c2ccccc2F)cn1 | 0.0824% | < 0% | 5% | 15.7% |
| Cc1nc(-c2ccccn2)nc(NCCc2ccc(S(C)(=O)=O)cc2)c1Cl | 32.5% | < 0% | 8.44% | < 0% |
| COCC(C)NC(=O)CSc1ncnc2sc(-c3ccccc3)cc12 (configuration not stated) | 11.3% | < 0% | < 0% | < 0% |
| NCCCC(N)(C(=O)O)C(F)F (configuration not stated) | 14% | < 0% | < 0% | < 0% |
| Cc1cc(C)n(-c2ccc(NC(=O)C3CCN(Cc4cnc(C)s4)CC3)cc2)n1 | 31% | 27.5% | 43.6% | 10.6% |
| CCc1ccc(C(NCc2nc(N)nc(N(C)C)n2)C(C)C)cc1 (configuration not stated) | 9.14% | < 0% | 51.5% | 9.29% |
| O=C(Nc1ccc(N2CCNCC2)nc1)c1oc(-c2ccccc2)nc1C(F)(F)F | 91.7% | > 100% | 96.6% | 89.9% |
| COc1cc(NC(=O)Cc2nn(C)c(=O)c3ccccc23)ccc1Cl | 16.1% | 5.71% | 15.2% | < 0% |
| Cc1nn(C(=O)Nc2cccc(C(F)(F)F)c2)c(C)c1Sc1ncccn1 | 0.416% | < 0% | 80.1% | 39.2% |
| Clc1cccc(CO[C@H]2CCc3ccccc3[C@@H]2n2ccnn2)c1 | 7.57% | < 0% | < 0% | 15.4% |
| COc1cc(C2=NCCN2)ccc1-n1cc(-c2cccc(C3=NCCN3)c2)nn1 | 51.9% | 55% | 66.5% | 19.2% |
| c1ccc(-c2nc(NC3CCCCC3)cc(C3CC3)n2)nc1 | 80.6% | 56.8% | 94.6% | 93.6% |
| CCC(Sc1nc2ccccc2o1)C(=O)Nc1nnc(C)s1 (configuration not stated) | 13.2% | 0.545% | < 0% | 0.009% |
| CCc1nc2ccc(Cl)cn2c1C(=O)NCc1ccc(N2CCC(c3ccc(OC(F)(F)F)cc3)CC2)cc1 | < 0% | < 0% | 91% | 71.4% |

| SMILES | growth inhibition [1] | growth inhibition (1 µM, minimal medium (MM)) | growth inhibition [2] | growth inhibition (5 µM, minimal medium (MM)) |
| --- | --- | --- | --- | --- |
| COc1cccc(-c2nc3c(N4CCCC4)cccc3n2CC2CCCN2)n1 (configuration not stated) | 79.8% | 71.2% | 96.1% | 89.8% |
| O=C(C1CCN(c2nnnn2-c2ccccc2)CC1)N1CCc2ccccc2C1 | 43.4% | 33% | < 0% | < 0% |
| C[C@H]1c2cccc(O)c2C(=O)C2=C(O)[C@]3(O)C(=O)C(C(N)=O)=C(O)[C@@H](N(C)C)[C@@H]3[C@@H](O)[C@@H]21 | 50.6% | 50.7% | 41% | < 0% |
| Cc1cc(NCCc2ccccc2)nc(NC(=N)Nc2ccc(Cl)cc2)n1 | 97.8% | 97.7% | 86.2% | 93.7% |
| COc1ccc(Nc2ccccc2NC(=O)c2ccc(O)nc2)cc1 | 12.7% | < 0% | < 0% | < 0% |
| O=C(Nc1ccccc1)c1ccc(-c2cc3ccncc3cc2OC2CCNCC2)s1 | 98.5% | > 100% | 96.1% | 94.6% |
| Cc1cc(C(=O)Nc2ccc(-c3ccccc3)cc2)no1 | 96.4% | 91.1% | 84.6% | 94% |
| Nc1ncnc2c1ncn2C[C@@H](O)[C@@H](O)C(=O)O | 44.8% | 43% | 48.6% | < 0% |
| N=C(N)c1ccc(OCCCCCOc2ccc(C(=N)N)cc2)cc1 | 98.6% | 96.8% | 99.4% | 94% |
| CCc1ccccc1-n1c(C)cn2c3c(=O)n(C(C(=O)OC)C(C)C)c(=O)n(C)c3nc12 (configuration not stated) | 72.6% | 83% | 84.3% | 87.9% |
| Cn1ccnc1CNCCS(=O)(=O)c1cccc(Nc2ccc(-c3cccc(F)c3)cn2)c1 | < 0% | < 0% | 26.9% | 3.75% |
| O=C(NCc1cc(Cl)cc(Cl)c1)c1c(C(F)(F)F)nc2ccccn12 | 2.45% | 10.6% | 31.8% | 9.63% |
| O=C(NCCN1CCCC1)c1cc(NCCCCN2CCC(F)(F)CC2)nc2ccc(Cl)cc12 | 100% | 98.4% | 90.7% | 96.9% |
| COc1cc2ncnc(NC3CCN(Cc4ccccc4)CC3)c2cc1OC | 98.1% | 95.5% | 99.3% | 92.2% |
| Cc1[nH]c2cc(F)cc(F)c2c(=O)c1-c1ccc(Oc2ccc(OC(F)(F)F)cc2)cc1 | 98.6% | 97.7% | 87.3% | > 100% |
| Cc1cnc(N2CCN[C@@H](Cc3ccccc3)C2)nc1Oc1ccc(-n2ccnc2)cc1 | 93.8% | 92.3% | 99.9% | 98.2% |

— the supplement of paper PMC6763611
